Source: PubChem BioAssay (EPA / NIEHS)
Several values for one entry are separate records, joined by “and”; a condition that tells them apart may be missing. Identical values can stand only once. The source holds several records for some structures; these can differ, active in one and inactive in another. Activity calls are given as the source filed them. Rule for the calls: active = hit-call score of the fitted dose curve at least 0.9, where 1 is the maximum; inactive = score below 0.9.

Legend:
[1] = ATG_E_Box_CIS: Attagene CIS-FACTORIAL HepG2 Assay for human Enhancer Box (E-box) (AID 2282936); conditions: HepG2 E-box cis-reporter transcription, actives raise or lower the signal
Outline: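 DMSO served as negative control and baseline for bidirectional fitting. Human hepatoma HepG2 cells, transiently transfected with cis-reporter constructs, were dosed 24 h; reporter mRNA read by RT-PCR and capillary electrophoresis.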

[2] = ATG_M_61_CIS: Attagene CIS-FACTORIAL HepG2 Assay for M61 Transcription Factor (Internal Marker) (AID 2282937); conditions: HepG2 Attagene CIS-FACTORIAL M61 internal marker reporter; actives raise or lower the signal
Outline: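 Cells were transfected with reporter units under cis-regulatory promoters, treated with chemicals for 24 h, then lysed for RNA. Reporter transcripts were quantified by RT-PCR and capillary electrophoresis, and activity was fitted bidirectionally against DMSO.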

[3] = ATG_EGR_CIS: Attagene CIS-FACTORIAL HepG2 Assay for human Early Growth Response 1 (EGR1) (AID 2282938); conditions: HepG2 Attagene CIS-FACTORIAL EGR reporter mRNA; actives raise or lower the signal
Outline: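 Endogenous TF activity in HepG2 liver cells was gauged through cis-promoter reporter constructs transiently transfected. After 24 h dosing, reporter mRNA was quantified by RT-PCR and capillary electrophoresis, and curves fitted in both directions versus DMSO.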

[4] = ATG_M_19_CIS: Attagene CIS-FACTORIAL HepG2 Assay for M19 Transcription Factor (Internal Marker) (AID 2282939); conditions: HepG2 Attagene CIS-FACTORIAL M19 internal marker reporter; actives raise or lower the signal
Outline: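 Following a 24 h exposure, RNA from transfected HepG2 cells was reverse-transcribed, PCR-amplified with reporter-specific primers, end-labelled with 6-FAM and HpaI-digested before capillary separation. Values represent gain or loss versus DMSO.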

[5] = ATG_Ets_CIS: Attagene CIS-FACTORIAL HepG2 Assay for human Erythroblast Transformation Specific (ETS) (AID 2282941); conditions: HepG2 ETS cis-reporter transcription, actives raise or lower the signal
Outline: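 Steps: transfect HepG2 with multiple reporter units; treat compound 24 h; isolate RNA, DNase-treat, reverse-transcribe; PCR-amplify, label with 6-FAM, digest with HpaI; separate by capillary electrophoresis. Activity fitted both directions versus DMSO.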

[6] = biological target: Hepatocyte nuclear factor 3-beta (Homo sapiens) (UniProt Q9Y261); assay: ATG_FoxA2_CIS: Attagene CIS-FACTORIAL HepG2 Assay for human Forkhead box A2 (FOXA2) (AID 2282942); conditions: HepG2 cis-reporter transcription factor activity, 24 h; actives raise or lower the signal
Sequence of Hepatocyte nuclear factor 3-beta (Homo sapiens) (Q9Y261 whole entry, looked up): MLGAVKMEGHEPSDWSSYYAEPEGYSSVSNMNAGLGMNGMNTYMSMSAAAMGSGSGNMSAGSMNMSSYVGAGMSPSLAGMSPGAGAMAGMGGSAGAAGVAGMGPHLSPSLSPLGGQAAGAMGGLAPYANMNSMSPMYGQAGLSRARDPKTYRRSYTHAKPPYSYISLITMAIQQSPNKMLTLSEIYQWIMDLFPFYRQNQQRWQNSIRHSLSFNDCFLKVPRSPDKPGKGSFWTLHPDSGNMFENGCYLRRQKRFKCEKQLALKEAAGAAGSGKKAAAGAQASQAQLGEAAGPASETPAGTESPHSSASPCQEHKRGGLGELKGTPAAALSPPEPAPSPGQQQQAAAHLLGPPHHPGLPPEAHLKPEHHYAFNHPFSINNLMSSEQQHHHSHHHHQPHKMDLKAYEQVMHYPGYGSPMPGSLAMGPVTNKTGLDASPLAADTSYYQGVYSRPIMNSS
Outline: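 Endogenous transcription factor activity was read in HepG2 cells carrying transiently transfected cis-promoter reporter units. After 24 h dosing, reporter mRNA was quantified by RT-PCR and capillary electrophoresis, and values fitted bidirectionally versus DMSO.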

[7] = ATG_FoxO_CIS: Attagene CIS-FACTORIAL HepG2 Assay for human Forkhead box O (FoxO) (AID 2282943); conditions: HepG2 Attagene cis-reporter, FoxO element, mRNA; actives raise or lower the signal
Outline: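 HepG2, transient MRTU transfection (cis element, endogenous TFs). Dose 24 h. TriZol RNA → oligo(dT) RT → PCR → 6-FAM primer extension → HpaI cut → CE. Gain/loss vs DMSO.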

[8] = ATG_GATA_CIS: Attagene CIS-FACTORIAL HepG2 Assay for human GATA Binding Protein (AID 2282944); conditions: HepG2 GATA cis-element reporter, Attagene multiplex mRNA; actives raise or lower the signal
Outline: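 DMSO serves as negative control and baseline for bidirectional fitting of reporter mRNA changes. HepG2 cells bearing transiently transfected cis-promoter reporters were exposed 24 h; transcripts detected via RT-PCR and capillary electrophoresis.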

[9] = ATG_GLI_CIS: Attagene CIS-FACTORIAL HepG2 Assay for human Zinc Finger Protein GLI1 (AID 2282945); conditions: HepG2, Attagene cis-factorial reporter mRNA, GLI element; actives raise or lower the signal
Outline: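 Bidirectional curve fits relative to DMSO, using reporter mRNA levels from RT-PCR plus capillary electrophoresis. Cells were HepG2 transiently carrying cis-regulated reporter constructs, harvested 24 h after dosing.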

[10] = biological target: Bile acid receptor (Homo sapiens) (UniProt Q96RI1); assay: ATG_IR1_CIS: Attagene CIS-FACTORIAL HepG2 Assay for human Nuclear Receptor Subfamily 1 Group H Member 4 (NR1H4), IR1 submotif (AID 2282946); conditions: IR1 reporter transcription, actives raise or lower the signal
Sequence of Bile acid receptor (Homo sapiens) (Q96RI1 whole entry, looked up, the tested form may be a part): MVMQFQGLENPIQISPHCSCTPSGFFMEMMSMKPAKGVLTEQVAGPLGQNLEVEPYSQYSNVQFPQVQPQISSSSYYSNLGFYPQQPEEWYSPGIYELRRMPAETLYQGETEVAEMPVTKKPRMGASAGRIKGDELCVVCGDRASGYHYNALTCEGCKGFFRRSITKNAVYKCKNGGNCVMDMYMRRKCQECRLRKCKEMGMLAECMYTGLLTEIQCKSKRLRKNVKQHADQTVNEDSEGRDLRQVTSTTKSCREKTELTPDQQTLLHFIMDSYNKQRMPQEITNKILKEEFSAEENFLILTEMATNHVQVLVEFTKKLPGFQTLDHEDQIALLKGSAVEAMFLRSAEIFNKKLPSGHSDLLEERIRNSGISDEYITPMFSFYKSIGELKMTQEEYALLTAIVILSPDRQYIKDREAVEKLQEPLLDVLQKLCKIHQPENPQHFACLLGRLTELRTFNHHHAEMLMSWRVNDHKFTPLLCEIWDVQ
Outline: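 Cells (human HepG2) carry transiently transfected cis-promoter reporter transcription units. Compounds are incubated 24 h, total RNA is reverse-transcribed and amplified, and labelled fragments are resolved by capillary electrophoresis. Curves use DMSO as baseline.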

[11] = ATG_ISRE_CIS: Attagene CIS-FACTORIAL HepG2 Assay for human Interferon Regulatory Factor 1 (IRF1) binding to an Interferon-Stimulated Response Element (ISRE) (AID 2282948); conditions: HepG2 ISRE cis-reporter (Attagene), mRNA transcription readout; actives raise or lower the signal
Outline: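 Transfected HepG2 (multiple reporter transcription units, cis elements) dosed 24 h. RNA → oligo(dT) RT → PCR → 6-FAM primer extension → HpaI → CE. DMSO = negative control/baseline.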

[12] = ATG_M_32_CIS: Attagene CIS-FACTORIAL HepG2 Assay for M32 Transcription Factor (Internal Marker) (AID 2282949); conditions: HepG2 Attagene cis-factorial M32 reporter, mRNA; actives raise or lower the signal;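 note: background control marker of the multiplexed CIS panel rather than a real target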
Outline: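 Internal background marker read-out: RT-PCR/capillary electrophoresis fluorescence of reporter transcripts from transiently transfected HepG2 cells after 24 h chemical exposure. Activity fitted bidirectionally relative to DMSO negative control.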

[13] = ATG_M_06_CIS: Attagene CIS-FACTORIAL HepG2 Assay for M06 Transcription Factor (Internal Marker) (AID 2282950); conditions: HepG2 Attagene CIS-FACTORIAL M06 internal marker reporter; actives raise or lower the signal
Outline: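 Fluorescence-labelled RT-PCR products from cis-promoter reporter units, cut with HpaI and resolved by capillary electrophoresis, give the signal. Cells are human HepG2, dosed for 24 h. Serves as background control, fitted relative to DMSO.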

[14] = biological target: Hypoxia-inducible factor 1-alpha (Homo sapiens) (UniProt Q16665); assay: ATG_HIF1a_CIS: Attagene CIS-FACTORIAL HepG2 Assay for human Hypoxia Inducible Factor 1 (HIF1A) (AID 2282951); conditions: HepG2 Attagene cis-factorial HIF1a reporter transcription; actives raise or lower the signal
Sequence of Hypoxia-inducible factor 1-alpha (Homo sapiens) (Q16665 whole entry, looked up): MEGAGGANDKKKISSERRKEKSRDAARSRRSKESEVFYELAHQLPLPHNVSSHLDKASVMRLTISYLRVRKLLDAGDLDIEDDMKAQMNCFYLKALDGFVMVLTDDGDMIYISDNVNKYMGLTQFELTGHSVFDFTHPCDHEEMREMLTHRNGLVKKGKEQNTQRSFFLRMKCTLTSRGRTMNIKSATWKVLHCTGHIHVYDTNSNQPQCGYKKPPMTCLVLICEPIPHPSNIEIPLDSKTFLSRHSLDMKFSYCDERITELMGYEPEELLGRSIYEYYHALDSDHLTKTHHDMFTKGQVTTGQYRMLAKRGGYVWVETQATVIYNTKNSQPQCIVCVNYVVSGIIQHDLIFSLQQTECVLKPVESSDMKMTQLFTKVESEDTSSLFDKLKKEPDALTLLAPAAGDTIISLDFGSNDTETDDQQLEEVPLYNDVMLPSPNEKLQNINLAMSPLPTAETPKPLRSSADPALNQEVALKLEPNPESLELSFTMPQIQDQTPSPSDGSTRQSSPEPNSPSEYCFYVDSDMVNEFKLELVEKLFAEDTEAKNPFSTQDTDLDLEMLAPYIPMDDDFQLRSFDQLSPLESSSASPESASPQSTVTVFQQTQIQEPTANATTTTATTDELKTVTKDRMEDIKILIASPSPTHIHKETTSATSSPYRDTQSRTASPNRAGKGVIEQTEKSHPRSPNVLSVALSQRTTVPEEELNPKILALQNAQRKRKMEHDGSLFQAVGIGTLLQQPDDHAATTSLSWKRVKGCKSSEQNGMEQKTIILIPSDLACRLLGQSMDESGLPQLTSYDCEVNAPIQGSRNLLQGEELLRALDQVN
Outline: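 Measures endogenous transcription-factor activity through cis-regulated reporter mRNA in HepG2. Cells dosed 24 h; transcripts quantified by RT-PCR with 6-FAM-labelled products separated by capillary electrophoresis; DMSO serves as negative control.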

[15] = biological target: Hepatocyte nuclear factor 6 (Homo sapiens) (UniProt Q9UBC0); assay: ATG_HNF6_CIS: Attagene CIS-FACTORIAL HepG2 Assay for human Hepatocyte Nuclear Factor 6 (HNF6) (AID 2282952); conditions: HepG2 Attagene cis-factorial HNF6 reporter transcription; actives raise or lower the signal
Sequence of Hepatocyte nuclear factor 6 (Homo sapiens) (Q9UBC0 whole entry, looked up): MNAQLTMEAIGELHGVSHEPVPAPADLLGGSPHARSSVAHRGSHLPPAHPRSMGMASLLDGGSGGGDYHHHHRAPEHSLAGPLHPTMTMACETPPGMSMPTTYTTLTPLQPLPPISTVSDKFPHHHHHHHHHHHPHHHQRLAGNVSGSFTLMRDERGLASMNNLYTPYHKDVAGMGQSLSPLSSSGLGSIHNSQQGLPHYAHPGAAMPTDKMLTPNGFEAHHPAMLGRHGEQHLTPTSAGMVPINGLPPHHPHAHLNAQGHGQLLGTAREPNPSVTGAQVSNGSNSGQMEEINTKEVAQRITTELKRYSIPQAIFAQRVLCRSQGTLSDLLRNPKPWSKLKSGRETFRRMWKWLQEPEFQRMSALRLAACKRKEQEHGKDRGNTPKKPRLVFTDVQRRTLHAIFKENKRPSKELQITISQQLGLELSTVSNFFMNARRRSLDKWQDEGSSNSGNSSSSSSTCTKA
Outline: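 Cells are HepG2 carrying transiently transfected cis-promoter reporter units. Treatment lasts 24 h, after which reporter transcripts are reverse-transcribed, amplified, FAM-labelled and sized by capillary electrophoresis. DMSO serves as baseline.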

[16] = biological target: Heat shock factor protein 1 (Homo sapiens) (UniProt Q00613); assay: ATG_HSE_CIS: Attagene CIS-FACTORIAL HepG2 Assay for human Heat Shock Transcription Factor 1 (HSE) (AID 2282953); conditions: HepG2 HSE cis-reporter, Attagene RNA transcription; actives raise or lower the signal
Sequence of Heat shock factor protein 1 (Homo sapiens) (Q00613 whole entry, looked up): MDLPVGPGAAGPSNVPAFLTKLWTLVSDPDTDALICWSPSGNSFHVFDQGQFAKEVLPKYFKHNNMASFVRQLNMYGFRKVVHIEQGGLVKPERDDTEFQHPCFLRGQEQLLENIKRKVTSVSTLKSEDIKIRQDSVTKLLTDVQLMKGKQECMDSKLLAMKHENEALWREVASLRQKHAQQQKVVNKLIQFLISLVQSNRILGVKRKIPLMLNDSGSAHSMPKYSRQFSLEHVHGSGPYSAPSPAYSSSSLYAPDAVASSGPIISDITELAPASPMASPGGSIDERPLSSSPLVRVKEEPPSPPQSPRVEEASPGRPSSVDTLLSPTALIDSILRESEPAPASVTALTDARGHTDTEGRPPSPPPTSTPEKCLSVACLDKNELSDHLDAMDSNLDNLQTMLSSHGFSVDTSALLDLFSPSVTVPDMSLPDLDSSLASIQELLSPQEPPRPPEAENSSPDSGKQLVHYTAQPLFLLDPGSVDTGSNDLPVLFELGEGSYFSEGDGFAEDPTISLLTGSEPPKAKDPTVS
Outline: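 After a 24 h incubation with test chemical, transfected HepG2 cells were harvested for RNA; reporter transcripts were measured by RT-PCR and capillary electrophoresis. Values reflect gain or loss of signal relative to DMSO.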

[17] = ATG_MRE_CIS: Attagene CIS-FACTORIAL HepG2 Assay for human Metal Responsive Element (MRE) (AID 2282954); conditions: HepG2 MRE cis-reporter transcription, Attagene multiplex; actives raise or lower the signal
Outline: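 After a 24 h chemical exposure, transiently transfected HepG2 cells yield RNA whose reporter sequences are amplified, FAM-labelled and sized by capillary electrophoresis. Curves are fitted bidirectionally relative to DMSO.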

[18] = ATG_PBREM_CIS: Attagene CIS-FACTORIAL HepG2 Assay for human Phenobarbital-responsive Enhancer Module (PBREM) (AID 2282955); conditions: HepG2 PBREM cis-reporter, Attagene multiplexed transcription; actives raise or lower the signal
Outline: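 Fluorescence of labelled reporter cDNA fragments, resolved by capillary electrophoresis, gives mRNA induction in transfected HepG2 cells treated for 24 h; DMSO serves as negative control and baseline.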

[19] = ATG_GRE_CIS: Attagene CIS-FACTORIAL HepG2 Assay for human Glucocorticoid Response Elements (GRE) (AID 2282947); conditions: HepG2 GRE cis-reporter, Attagene multiplex mRNA; actives raise or lower the signal
Outline: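 Assay uses human hepatoma HepG2 cells transfected with cis-promoter reporter units, exposed 24 h. mRNA from reporters detected by RT-PCR plus capillary electrophoresis; DMSO serves as negative control and baseline.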

[20] = biological target: Paired box protein Pax-6 (Homo sapiens) (UniProt P26367); assay: ATG_Pax6_CIS: Attagene CIS-FACTORIAL HepG2 Assay for human Paired Box 6 (PAX6) (AID 2282956); conditions: HepG2 CIS-FACTORIAL PAX6 reporter transcription, RNA readout; actives raise or lower the signal
Sequence of Paired box protein Pax-6 (Homo sapiens) (P26367 whole entry, looked up): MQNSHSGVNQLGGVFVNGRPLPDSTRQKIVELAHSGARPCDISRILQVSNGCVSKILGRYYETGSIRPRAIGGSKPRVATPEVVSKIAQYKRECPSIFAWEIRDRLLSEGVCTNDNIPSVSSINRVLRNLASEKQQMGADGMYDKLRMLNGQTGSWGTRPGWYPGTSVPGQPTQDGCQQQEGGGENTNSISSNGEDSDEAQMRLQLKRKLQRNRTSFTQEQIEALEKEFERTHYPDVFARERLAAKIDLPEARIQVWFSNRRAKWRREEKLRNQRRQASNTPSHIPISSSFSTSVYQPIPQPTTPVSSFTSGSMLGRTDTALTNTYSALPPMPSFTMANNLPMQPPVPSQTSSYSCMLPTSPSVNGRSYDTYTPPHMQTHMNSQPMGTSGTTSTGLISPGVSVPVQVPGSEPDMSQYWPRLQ
Outline: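 Transient MRTU transfection of HepG2 → compound exposure 24 h → TriZol RNA, oligo(dT) RT → PCR, 6-FAM primer extension, HpaI cut → capillary electrophoresis; activity fitted both directions against DMSO.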

Measured: AC50

Nc1ccc(Cc2ccc(N)cc2)cc1
not listed: [19] | [20]
inactive: all other assays above

OCCCBr
not listed: [10] | [16] | [18] | [20]
inactive: all other assays above

CCNS(=O)(=O)C(F)(F)C(F)(F)C(F)(F)C(F)(F)C(F)(F)C(F)(F)C(F)(F)C(F)(F)F
inactive: [1] | [2] | [3] | [4] | [5] | [6] | [7] | [9] | [10] | [11] | [12] | [13] | [14] | [15] | [17]
active: [3] 96.5 µM | [9] 96.5 µM | [17] 114 µM and 150 µM

CC(C)(OOC(C)(C)c1ccccc1)c1ccccc1
active: [3] 61.9 µM | [5] 100 µM | [9] 59.1 µM | [11] 100 µM | [15] 100 µM | [17] 64 µM
not listed: [16] | [18] | [19] | [20]
inactive: all other assays above

Nc1ccc(N=Nc2ccccc2)cc1
active: [1] 100 µM | [3] 50.6 µM | [11] 57.2 µM | [14] 58.1 µM | [17] 67 µM
not listed: [18] | [19] | [20]
inactive: all other assays above

Cc1cccc(N)c1N
active: [3] 106 µM | [5] 77.1 µM | [14] 2.66 µM | [17] 106 µM | [20] 106 µM
not listed: [19]
inactive: all other assays above

CCOC(=O)[C@]1(c2ccccc2)Oc2ccccc2[C@@H]1N
active: [3] 33 µM | [7] 49.5 µM | [9] 59.5 µM | [19] 52.6 µM | [11] 33 µM | [12] 52.7 µM | [14] 1.78 µM | [15] 43.3 µM | [16] 61.8 µM | [17] 33 µM | [20] 37.6 µM
inactive: [1] | [2] | [4] | [5] | [6] | [8] | [10] | [13]

CCOc1cccc(C2(N3CCN(c4ccccc4)CC3)CCC(C)CC2)c1 (centres undefined)
not listed: [10] | [16] | [18] | [20]
inactive: all other assays above

Clc1ccc(C(c2ccc(Cl)cc2)C(Cl)(Cl)Cl)cc1
active: [11] 62.2 µM | [17] 100 µM
not listed: [18] | [19]
inactive: all other assays above

CC(C)N(Cc1ccccc1)C(=O)C(C)(C)C
not listed: [18] | [19]
inactive: all other assays above

C[C@]12C=CC3=C4CCC(=O)C=C4CC[C@H]3[C@@H]1CC[C@@H]2O
active: [3] 25.3 µM | [5] 31.8 µM and 30 µM | [7] 30.2 µM | [10] 760 nM and 26.7 µM and 26.8 µM | [11] 59.8 µM [middle of 4 runs] | [17] 100 µM and 44.5 µM and 52.5 µM
inactive: [1] | [2] | [3] | [4] | [5] | [6] | [7] | [8] | [9] | [10] | [11] | [12] | [13] | [14] | [15] | [16] | [17]

N#CC(Br)Br
not listed: [16] | [18] | [19]
inactive: all other assays above

OCCOCCO
not listed: [8] | [16]
inactive: all other assays above

CNC(=O)Oc1cccc2c1OC(C)(C)C2
not listed: [10] | [16] | [18] | [19]
inactive: all other assays above

Cc1ccc(N=C=O)cc1N=C=O
not listed: [10] | [16] | [18] | [19] | [20]
inactive: all other assays above
